Shown are actives, neighbours in structure and some others; about 7.5% of the full set was active somewhere.
VACV Venus inh = inhibitors of vaccinia virus (Venus reporter). Vaccinia virus Venus reporter expression, fluorescence. hit rate 0.46% among 330,000. Potency, µM (series often up to 36.5 µM), most hits filed as inhibitors; calls by dose curve; tested in A549 cells; note: nearly all actives have a fitted effect of over 30% in size
HCMV antiviral = human cytomegalovirus inhibition | HFF cells, HCMV-luciferase reporter, 72 h; stronger effect = lower value | activity change, negative = inhibition, % at 57.5 µM | hit rate 4.5% among 410,000 | AID 1259415; in the data active = activity change below about -60%; inconclusive = no clear call, values can overlap the other calls; inactive = above about -39%
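Compounds were evaluated in HFFs infected with an HCMV luciferase reporter virus (MOI 1 PFU/cell). Luciferase in lysates collected 72 h post infection served as the replication measure.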
HCV inhibitor = HCV inhibition | Huh7.5.1 HCVcc-Cre infection, luciferase reporter, 44 h | Potency, µM (series often up to 41.8 µM), usual class: inhibitors | hit rate 3.4% among 340,000 | AID 651820
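Infectious HCVcc-Cre (~0.5 moi) was added to cells just after compound, with cells seeded 4 h earlier at 1,000 per well. Luciferase activity after 44 h culture reported infection; substrate was incubated 15 min at room temperature before reading.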
FMDV antiviral = blocks foot and mouth disease virus; FMDV antiviral cell-based qHTS; hit rate 1.2% among 410,000; Potency, µM (doses to about 57.9 µM), usual class: inhibitors; calls by dose curve; tested in HEK293T cells; note: read-out not given here; nearly all actives have a fitted effect of over 45% in size
VACV mCherry inh = inhibitors of vaccinia virus infection (mCherry reporter signal); Vaccinia virus mCherry reporter infection, fluorescence; Potency, µM (highest dose often 36.5 µM), actives largely listed as inhibitors; hit rate 0.63% among 310,000; calls by dose curve; tested in A549 cells; note: nearly all actives have a fitted effect of over 35% in size
FBPA Giardia inh = blocks Giardia fructose-bisphosphate aldolase activity | purified Giardia FBPA | Potency, µM (doses to about 59.6 µM), usual class: inhibitors | hit rate 0.71% among 290,000 | AID 2451; note: nearly all actives have a fitted effect of over 55% in size
Target sequence (A8B2U2 whole entry, looked up): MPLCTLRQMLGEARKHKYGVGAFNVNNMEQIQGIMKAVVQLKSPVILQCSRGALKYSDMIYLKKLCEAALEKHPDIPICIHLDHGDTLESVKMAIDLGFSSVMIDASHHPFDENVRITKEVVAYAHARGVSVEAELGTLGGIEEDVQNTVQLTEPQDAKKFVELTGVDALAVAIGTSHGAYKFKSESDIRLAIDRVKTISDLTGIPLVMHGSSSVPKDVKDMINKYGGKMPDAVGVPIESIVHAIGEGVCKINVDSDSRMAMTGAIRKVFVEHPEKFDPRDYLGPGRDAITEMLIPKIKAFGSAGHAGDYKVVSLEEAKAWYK
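Giardia FBPA (40 nM reagent) was preincubated 10 min at RT with compound (up to 57.5 uM final), then substrate plus GAPDH/TPI/NAD/arsenate coupling system with diaphorase/resazurin was added; resorufin fluorescence (525/598 nm) was read after 20 min.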
A number is an active result; 0 = inactive; ? = inconclusive; - = not tested or not shown; [ ] = another dose, or the depositor's remark. Unless noted, calls come from the whole dose curve; as a rule, active = well fitted curve in the direction sought with a large enough effect; inconclusive = small, poorly fitted or top-dose-only effect, or another doubt; inactive = no such curve, though single readings can be large; an effect the other way counts as inactive or inconclusive.

SMILES | VACV Venus inh | HCMV antiviral | HCV inhibitor | FMDV antiviral | VACV mCherry inh | FBPA Giardia inh
CS(=O)c1ccccc1O (centres undefined) | - | 0 | 0 | 0 | - | 0
Cc1cccc(N2CCN(C(=O)c3cnn(-c4cccc(Cl)c4C)c3C3CCNCC3)CC2)c1C | ? | -98.6 | - | 0 | ? | -
Cc1ccc(NC(=O)Nc2cccnc2)cc1NC(=O)Nc1cccnc1 | ? | ? | 11.2µM | ? | 0 | 0
O=C(N/N=C/c1cccc(Oc2ccccc2)c1)c1cccc(Br)c1 | 0 | 0 | ? | ? | 0 | -
CCOC(=O)c1c(C=O)c(C)n(Cc2ccc(C)cc2)c1C | - | 0 | 3.2µM | ? | - | 0
COc1ccc(CCNC(=O)c2ccc3c(c2)N(Cc2cccc(Cl)c2)C(=O)CS3)cc1OC | ? | -61 | - | 0 | ? | -
Cc1cccc(NC(=O)CCNC(=O)c2ccco2)c1 | 0 | 0 | 0 | 0 | 0 | 0
Cc1cccc(C)c1NC(=O)C(Nc1ccccc1)c1ccccc1F (centres undefined) | - | 0 | - | - | - | -
Cc1cc[n+](CC(=O)c2ccc(NC(=O)c3ccccc3)cc2)c2ccccc12 | - | -97.4 | 0 | ? | - | 0
CN(CC(=O)Nc1cccc(F)c1)C(=O)c1ccc(NC2CC2)c([N+](=O)[O-])c1 | 0 | 0 | 0 | 0 | 0 | -
Oc1ccc(Br)cc1/C=N/Nc1nc(N2CCCCC2)nc(N2CCOCC2)n1 | 0 | ? | ? | 0 | 0 | 0
O=Cc1c(Sc2ccccn2)nc2ccccn2c1=O | 0 | 0 | 35µM | ? | 0 | 0
COc1ccc(OC)c(C2CC(=O)c3c([nH]c(C(=O)OCC4CCCCC4)c3C)C2)c1 (centres undefined) | ? | 0 | - | 0 | 0 | -
COc1ccc(CC(=O)N2CCc3cc(OC)c(OC)cc3C2COc2ccc(OC)cc2)cc1 (centres undefined) | 0 | 0 | - | 0 | 0 | -
CCCNC(=O)N1CC(=O)N2[C@@H](CO)[C@H](c3ccc(Br)cc3)[C@@H]2C1 | - | 0 | - | - | - | -
CCc1cc(C(=O)N2CCc3c([nH]c4ccccc34)C2c2ccc(OC)cc2F)no1 (centres undefined) | 0 | -64 | ? | 0 | 11µM | 0
Cc1ccc2[nH]c(-c3cccc(F)c3)cc(=O)c2c1 | ? | -68.9 | ? | 0 | ? | 0
COCCNC(=S)N/N=C(\C)CCc1ccc2c(c1)OCO2 | 0 | -67.1 | 0 | 0 | 0 | ?
COC(=O)c1c(-c2cccc3ccccc23)csc1NC(=O)Cc1ccc(OC)c(OC)c1 | ? | ? | 5.6µM | ? | - | 0
Cc1nc2ccc(NC(=O)c3cccc(S(=O)(=O)N(C)c4ccccc4)c3)cc2s1 | ? | - | 10µM | 25µM | ? | 0
CCOC(=O)[C@H](CCc1ccccc1)N[C@@H](C)C(=O)N1[C@H](C(=O)O)C[C@H]2CCC[C@@H]21 | - | - | - | - | - | 0
COc1cc(C(=O)N2CCN(c3ncnc4sc(C)c(C)c34)CC2)cc(OC)c1OC | ? | -79 | 5.6µM | 11µM | ? | 0
COc1ccc(NC(=O)c2cc(S(=O)(=O)N3CCc4ccccc43)cn2C)cc1OC | 0 | 0 | ? | 0 | 0 | 0
Cc1noc(NS(=O)(=O)c2ccc(NC(=O)c3ccc(Cl)c(S(=O)(=O)N(C)c4ccccc4)c3)cc2)c1C | 0 | 0 | 0 | 0 | 0 | -
Cc1cccc(-c2noc(CN(C(=O)c3ccc(C)c(C)c3)C(C)C)n2)c1 | 0 | -94.6 | - | ? | 0 | -
SMILES | VACV Venus inh | HCMV antiviral | HCV inhibitor | FMDV antiviral | VACV mCherry inh | FBPA Giardia inh
CC1CC(C)CN(S(=O)(=O)c2ccc(Oc3ccc([N+](=O)[O-])cc3)cc2)C1 (centres undefined) | 0 | -72 | ? | ? | 0 | 0
COc1cc(CNCCO)cc(Cl)c1OCc1ccc(Cl)cc1Cl | ? | 0 | ? | 0 | ? | 0
COc1ccc(-c2noc(CCCC(=O)Nc3ccc(C(N)=O)cc3)n2)cc1 | - | -90 | 0 | ? | - | 0
CN(C)CCCNS(=O)(=O)c1ccc(NC2CCCCCC2)c([N+](=O)[O-])c1 | 0 | -69.1 | 5.62µM | 0 | 8.91µM | -
O=S(=O)(NCC(c1ccco1)S(=O)(=O)c1ccccc1)c1cc(F)ccc1F (centres undefined) | 0 | -69 | - | 0 | 0 | -
CCOC(=O)C1(C)CCCN1C(=O)c1cccc(OC)c1 (centres undefined) | 0 | 0 | - | 0 | 0 | -
O=S(=O)(c1ccccc1)N(CC(O)Cn1c2ccccc2c2ccccc21)c1ccccc1 (centres undefined) | 10µM | 0 | ? | ? | - | 0
CC1=CC(O)=NS(=O)(=O)O1 | 0 | - | - | - | 0 | -
O=C(Nc1ccc(SC(F)F)cc1)c1ccc2nccnc2c1 | 0 | -78 | 3.5µM | - | 0 | ?
Cc1ccc(S(=O)(=O)N2CCOCC2)cc1NC(=O)COC(=O)CSc1ccc(Br)cc1C | - | -96 | 0 | 0 | - | 0
CCCCCCCn1c(NC(=O)CC)nc2ccccc21 | 0 | -83.9 | 0 | 0 | 0 | 0
COc1ccc(Nc2c(-c3ccc(F)cc3)nc3nc(C)cc(C)n23)cc1 | 0 | -67 | - | 0 | 0 | -
CC(=O)OC1CC2C(C)(C)C(=O)[C@@H]3OC3[C@@]2(C)C2CC[C@]3(C)C(=CC(=O)OC3c3ccoc3)[C@]12C (some centres undefined) | 0 | - | - | 0 | 0 | 0
O=C(NC1CC1)[C@@H]1C[C@H](Sc2nc3ccccc3[nH]2)CN1CC1CCCCC1 | 0 | - | - | 0 | 0 | -
C/C(Cl)=C/Cn1c(=O)c2c(nc(Br)n2Cc2ccccc2)n(C)c1=O | 0 | 0 | ? | ? | - | 0
CCOC(=O)c1c(S(=O)(=O)N2CCC(C(=O)Nc3ccc(C)cc3C)CC2)c(C)n(C)c1C | 0 | 0 | - | 0 | 0 | -
COc1cc(S(=O)(=O)Nc2ccc(C)cc2)ccc1N=Cc1c(C)c(C#N)c(=O)n(C)c1O | 0 | 0 | 0 | 0 | 0 | 0
O=[N+]([O-])c1ccc(Sc2cccc3cccnc23)c([N+](=O)[O-])c1 | - | -105.6 | 0 | ? | - | ?
Cc1cccc(C)c1N1C(=O)c2ccccc2NC(=O)C1C(=O)NCCc1ccccc1F (centres undefined) | 0 | 0 | - | 0 | 0 | -
O=C(Nc1ccccc1C(F)(F)F)c1ccc2oc(=O)c(S(=O)(=O)c3ccc(F)cc3)cc2c1 | 0 | 0 | - | 28µM | 0 | -
CCC(C(=O)Nc1cc(Cl)c(OC)cc1OC)c1ccccc1 (centres undefined) | 0 | 0 | ? | 0 | 0 | 0
c1ccc(Cn2ncc3c(N4CCN(c5ccccc5)CC4)ncnc32)cc1 | 0 | ? | - | 22µM | 0 | -
CCC12CN3CC(C)(CN(C1)C3c1c(C)n(C)c3ccccc13)C2=O (centres undefined) | 0 | 0 | - | 0 | 0 | -
O=C(Cc1ccc(NC(=O)N2CCCCc3ccccc32)cc1)NCc1ccccc1 | 0 | 0 | - | 0 | 0 | -
CC(Oc1ccc(Cl)cc1Cl)c1ccnc2nc(N3CCOCC3)nn12 (centres undefined) | 0 | -77 | 0 | ? | 0 | 0
CCC(C)NS(=O)(=O)c1ccc(N2CCCCS2(=O)=O)cc1 (centres undefined) | 0 | 0 | - | 0 | 0 | -
C[C@H](C(=O)N[C@H](CO)c1ccccc1)N1Cc2ccc(N3CCOCC3)nc2C1=O | - | 0 | - | - | - | -
Cc1cc(N2CCOCC2)c2c(N)c(Br)cc(C)c2n1 | 0 | -82 | ? | ? | - | 0
CC[C@@H](c1ccccc1)n1c(=O)n2n(c1=O)[C@H]1[C@H](O)[C@H]3O[C@@H]3/C(=N/OC[C@@H](O)COCc3ccco3)[C@@H]1CC2 | - | - | - | - | - | 0[12.9 µM]

Bioassay records deposited in PubChem BioAssay by National Center for Advancing Translational Sciences (NCATS).
